Inconclusive results are not listed. The source made the active and inactive calls. The call rests on the fitted dose curve; in most records, active means well fitted activation curve with a large enough effect in the repeat runs; inconclusive means weak or mixed curves; inactive means no such curve, though single readings can be large or run the other way. Non-standard residues stand in square brackets, D forms with d. Residues, ends and D or L forms follow the SMILES beside them. *: point of attachment. Sta = CC(C)C[C@H](N)[C@@H](O)CC(=O)O; Isovaleryl = CC(C)CC(=O)*
assay: qHTS assay for small molecules that induce genotoxicity in human embryonic kidney cells expressing luciferase-tagged ATAD5 (AID 651632); conditions: HEK293T ATAD5-luciferase induction, 16 h; series mostly up to 83.3 µM; activation: at the top concentration; further: nearly all actives have a fitted effect of over 15% in size
Source text: U.S. Tox21 Program National Center for Advancing Translational Sciences [NCATS] NIH Chemical Genomics Center [NCGC] U.S. Environmental Protection Agency [EPA] National Institutes of Environmental Health Sciences [NIEHS] National Toxicology Program [NTP] U.S. Food and Drug Administration [FDA] Tox21 Assay Overview: As cancer cells divide rapidly and during every cell division they need to duplicate their genome by DNA replication. The failure to do so results in the cancer cell death. Based on this concept, many chemotherapeutic agents were developed but have limitations such as low efficacy and severe side effects etc. A new cell based assay was developed to find the compounds that effectively block DNA replication either by directly damaging DNA or by inhibiting other cellular mechanisms. Enhanced Level of Genome Instability Gene 1 (ELG1; human ATAD5) protein levels increase in response to various types of DNA damage. Using a luciferase reporter-gene tagged with ATAD5, a cell-based assay [developed by Kyungjae Myung, NHGRI, NIH] was used to measure the induction of ATAD5 in human embryonic kidney cells (HEK293T). So, increase in luciferase activity can be used to identify the compounds that cause genetic stress.
Tox21 Assay Protocol Summary: For genotoxicity screening, 2,000 cells in 5 uL/well were dispensed into white, solid-bottom 1536-well plates using a Multidrop Combi (Thermo Scientific) dispenser. Following transfer of 23 nL compound or DMSO vehicle by a pin tool, the plates were incubated 16 hr at 37C and 5% CO2. 5 ul Amplite (AAT Bioquest, Inc.) was then added to each plate and following 30 min incubation at room temperature, luciferase activity was quantified on a ViewLux CCD-based plate reader.
On the % scale 0 is the no-effect control and ±100 the full control effect.

Structure (SMILES)	activation
COc1ccc(Cl)cc1C	1.03% [at 95.3 µM] (inactive)
CC(C)CC(=O)N[C@H](C(=O)N[C@H](C(=O)N[C@@H](CC(C)C)[C@@H](O)CC(=O)N[C@@H](C)C(=O)N[C@@H](CC(C)C)[C@@H](O)CC(=O)O)C(C)C)C(C)C (Isovaleryl-VV[Sta]A[Sta]-OH)	2.11% (inactive)
CC(O)C(CO)C(C)O (stereo not given)	2.72% [at 95.3 µM] (inactive)
CCOC(=O)[C@H](CCc1ccccc1)N[C@H]1CS[C@H](c2cccs2)CN(CC(=O)O)C1=O	0.259% (inactive)
COc1cc(OC)cc(OC)c1	1.09% (inactive)
CCOC(=O)COc1ccc2c(C)c(CCN(CC)CC)c(=O)oc2c1Cl	0.577% (inactive)
CC(=O)SC[C@@H](C)C(=O)N1CCC[C@H]1C(=O)N[C@@H](Cc1ccccc1)C(=O)O	3.35% (inactive)
CC(CC(=O)Cl)CC(C)(C)C (stereo not given)	3.47% [at 95.3 µM] (inactive)
CCCCCCCCCCCCCCCC/C=C/C1CC(=O)OC1=O (stereo not given)	4.22% (inactive)
C/C=C/C(=O)CCCC	1.97% (inactive)
CC(C)(C)C(=O)CCc1ccc(Cl)cc1	1% (inactive)
CCCc1ccc(O)c(OC)c1	-0.543% (inactive)
CC(C)(C)OC=O	-3.64% [at 95.3 µM] (inactive)
COC(=O)c1c(C)cc(O)c(C)c1O	2.37% (inactive)
CCCCNCC	-0.917% (inactive)
Nc1ccc(C(=O)NCC(=O)O)cc1	-0.717% [at 39.1 µM] (inactive)
CC(=O)OC/C=C(/C)CCC=C(C)C	1.58% (inactive)
CC/C=C\CCCCCCCCCCOC(C)=O	2.56% (inactive)
CCCCN=C(N)N=C(N)N	-1.47% (inactive)
CCCCCCCCCCCCCCBr	2.15% [at 95.3 µM] (inactive)

Structure (SMILES)	activation
CC(C)(O)CCCC1=CCC(C=O)CC1 (stereo not given)	0.505% [at 95.3 µM] (inactive)
N=C(N)S(=O)O	0.707% (inactive)
Cc1ccc(OC(=O)CC(C)C)cc1	-1.23% (inactive)
Cc1cc(O)c(Cl)cc1C	-0.339% (inactive)
Cc1ccc2cccnc2c1	1.43% (inactive)
CCOC(=O)CC	4.56% (inactive)
O=C(O)COc1ccc2ccccc2c1	1.55% (inactive)
CCOC(=O)c1ccc(N(C)C)cc1	8.53% (inactive)
Cc1ccc(NC(N)=O)cc1	0.381% [at 95.3 µM] (inactive)
CN(C)CCc1c[nH]c2ccc(C[C@H]3COC(=O)N3)cc12	1% (inactive)
CC(=O)c1c(C)cc(C(C)(C)C)cc1C	-2.8% (inactive)
COCCCOc1cc(C[C@@H](C[C@H](N)[C@@H](O)C[C@H](C(=O)NCC(C)(C)C(N)=O)C(C)C)C(C)C)ccc1OC	2.95% (inactive)
CCCCCCCCCCCCCCCC(=O)OC	3.76% [at 39.1 µM] (inactive)
O=C(O)CCC(=O)Nc1ccc(S(=O)(=O)Nc2nccs2)cc1	-1.31% [at 39.1 µM] (inactive)
CCCCCCC(O)CO (stereo not given)	0.69% (inactive)
O=C1Nc2ccccc2C1=O	-0.691% (inactive)
CCO[Si](CC(C)C)(OCC)OCC	-1.68% (inactive)
CC(C)(C)C(=O)NCCCC(=O)O	0.583% (inactive)
Cc1nc2ccc(Cl)cc2[nH]1	-1.39% (inactive)
C=CCN1CCc2nc(N)sc2CC1	1.28% (inactive)

— PubChem BioAssay (Tox21)
